Hit rate of the full screen: of about 390,000 compounds, about 4,700 (1.2%) were called active. A call without a number means that no potency is given here. About 4% were inconclusive and are not listed. Calls follow the shape of the dose curve; as a rule, active = well fitted inhibition curve with a large enough effect; inconclusive = small, poorly fitted or top-dose-only effect, or another doubt; inactive = no such curve, though single readings can be large or run the other way. This excerpt belongs to a sample that is enriched for actives.
Each compound was assayed against DNA polymerase eta (Homo sapiens) (UniProt Q9Y253) (assay: qHTS for Inhibitors of Polymerase Eta). Conditions: recombinant Pol eta, fluorescent DNA replication assay; series mostly up to 114 µM.
Method in brief: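 Pol eta at 10 nM preincubated with compounds 15 min at room temperature; reaction started with fluorescent substrate (50 nM final) and read kinetically at 0 and 10 min.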
Potency is read from the fitted curve at half-maximal effect.

Chain of DNA polymerase eta (Homo sapiens) (Q9Y253 whole entry, looked up): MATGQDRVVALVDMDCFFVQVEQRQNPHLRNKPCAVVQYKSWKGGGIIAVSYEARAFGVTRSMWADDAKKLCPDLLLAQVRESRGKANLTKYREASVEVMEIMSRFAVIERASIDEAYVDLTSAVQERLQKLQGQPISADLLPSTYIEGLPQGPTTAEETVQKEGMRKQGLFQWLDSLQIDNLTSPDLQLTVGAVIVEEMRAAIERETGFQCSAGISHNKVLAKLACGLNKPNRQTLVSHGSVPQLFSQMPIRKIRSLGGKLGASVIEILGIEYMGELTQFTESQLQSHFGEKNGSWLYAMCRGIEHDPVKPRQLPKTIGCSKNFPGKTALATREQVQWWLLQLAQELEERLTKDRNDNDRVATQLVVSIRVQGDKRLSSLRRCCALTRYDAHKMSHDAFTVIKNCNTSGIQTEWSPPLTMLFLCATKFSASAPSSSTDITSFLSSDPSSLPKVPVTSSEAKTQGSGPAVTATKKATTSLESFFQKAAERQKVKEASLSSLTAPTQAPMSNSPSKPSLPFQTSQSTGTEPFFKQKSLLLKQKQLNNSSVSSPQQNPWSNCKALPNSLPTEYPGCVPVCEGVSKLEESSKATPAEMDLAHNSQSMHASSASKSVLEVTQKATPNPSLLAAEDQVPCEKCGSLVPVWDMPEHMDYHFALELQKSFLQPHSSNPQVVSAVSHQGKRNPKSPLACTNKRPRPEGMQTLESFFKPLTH

SMILES | Potency
O=C(Nc1cc(C(F)(F)F)ccc1Cl)c1cc2nc(-c3ccc4c(c3)OCO4)cc(C(F)(F)F)n2n1 | inactive
Cc1ccc(Cn2c(=O)n(Cc3nc(-c4ccccc4)no3)c(=O)c3cc4c(cc32)OCO4)cc1 | inactive
O=C(O)c1cccc(N=NN2CCCCCC2)c1 | inactive
COC(=O)c1ccc(Cn2c(SCC(=O)N(C)c3ccccc3)nc3ccccc32)cc1 | inactive
C=CC1=C(C(=O)O)N2C(=O)[C@@H](NC(=O)/C(=N\OCC(=O)O)c3csc(N)n3)[C@H]2SC1 | 7.08 µM (active)
COc1cccc(C(c2c(O)cc(C)n(Cc3ccco3)c2=O)N2CCN(c3ccccc3)CC2)c1 (configuration not stated) | inactive
COc1cc(NS(=O)(=O)c2ccc(N/C=C(\C=O)c3nc4cc(Cl)ccc4o3)cc2)nc(OC)n1 | 31.6 µM (active)
Cc1ccc(O)c(NC(=O)CCS(=O)(=O)c2nc(-c3ccc4c(c3)OCO4)cc(C(F)(F)F)n2)c1 | inactive
CCc1nnc2c3ccccc3nc(N3CCN(c4ccc(C)cc4C)CC3)n12 | inactive
O=C(Nc1nnc(S(=O)(=O)N2CCCCCC2)s1)c1cccc(Br)c1 | inactive
Cc1ccc(NC(=O)c2cc3cc(C)ccc3n2C)cc1 | inactive
CCc1cccc(NC(=O)CSc2nccn2C)c1 | inactive
O=C(c1ccco1)N1CCN(C(=O)c2ccc(COc3ccc(F)cc3)o2)CC1 | inactive
CCCCc1nn2c(=O)cc(COC(=O)c3ccccc3NC(=O)C(C)(C)C)nc2s1 | inactive
CCNC(=O)CC1C(=O)N(c2ccc(F)cc2)C(=O)N1Cc1ccc(C)cc1 (configuration not stated) | inactive
Cc1ccc(N2NC(=O)/C(=C/C=C/c3ccco3)C2=O)cc1C | 79.4 µM (active)
CCCN(CCC)C(=O)C(Cc1ccccc1)NS(=O)(=O)c1ccc2c(c1)c(=O)n(C)c(=O)n2C (configuration not stated) | inactive
Cc1ccc(-c2cc(N)n(Cc3cccc(Cl)c3)n2)cc1 | inactive
COc1cccc(Nc2nc3ccccc3c3nncn23)c1 | inactive
COc1ccccc1OCCCn1c(-c2ccc(Cl)cc2)nc2ccccc2c1=O | inactive
CCOC(=O)/C=C/c1ccc(C(F)(F)F)cc1S(=O)(=O)NC(C)(C)C | inactive
CCN(CC)CCCC(C)Nc1ccnc2cc(Cl)ccc12 (configuration not stated) | inactive
Cc1nc2c(c(C)nn2-c2ccccc2)c(C)c1CCC(=O)NCCc1ccc(Cl)cc1 | inactive
CCOc1ccccc1Nc1nnc(SCc2ccc(C(=O)OC)o2)s1 | inactive
CCCNC(=O)CCC(=O)N1Cc2ccccc2Oc2ncccc21 | inactive

SMILES | Potency
CCOc1ccccc1CNCc1c(C(=O)O)c(C)n(Cc2ccc(C)cc2)c1C | inactive
CCOC(=O)C1CCN(c2nc3c(S(=O)(=O)c4ccc(CC)cc4)nnn3c3ccc(Cl)cc23)CC1 | inactive
N#Cc1ccc(C2=CC(=O)C[C@H](c3ccc(Cl)cc3)C2)cc1 | inactive
Cc1cc(=O)c2cc(C(=O)Nc3cccc(C)c3C)ccc2[nH]1 | inactive
O=C(O)c1cccc2c1C(=O)N(C1CCCC1)C2 | inactive
O=C(CCc1nnc2ccc(NCc3ccco3)nn12)Nc1cc(F)ccc1F | 50.1 µM (active)
COc1cc(NC(=O)c2cc(C3CC3)nc3c2c(C)nn3-c2ccccc2)cc(OC)c1 | inactive
Cc1ccc2nc(SCC(=O)Nc3cccc4ccccc34)nc(=O)n2c1 | inactive
N=C1C(c2nc3ccccc3[nH]2)=C(O)CN1NC(=O)c1c[nH]c2ccccc12 | inactive
COc1cccc(CNS(=O)(=O)c2ccc3c(c2)CC(C)N3C(=O)C2CCC2)c1 (configuration not stated) | inactive
COc1c(O)cc2oc(-c3ccc(O)c(O)c3)cc(=O)c2c1O | 3.55 µM (active)
CCOc1ccc(-n2nc3ccc(NC(=O)c4ccc(OC)c(Cl)c4)cc3n2)cc1 | inactive
CCOC(=O)c1cccc(NC(=O)Cn2cnc3nc4c(cc3c2=O)CCCC4)c1 | inactive
O=C(O)C1=C[C@H](c2cccs2)C[C@H](OCCCCO)O1 | inactive
Cc1cc(Cl)ccc1OCC(=O)N(Cc1ccc(N(C)C)cc1)C1CCS(=O)(=O)C1 (configuration not stated) | inactive
O=C(CSc1nc(-c2cccc(F)c2)[nH]c1-c1ccccc1)Nc1ccc2c(c1)OCO2 | inactive
O=C(COC(=O)c1cc(=O)[nH]c2ccccc12)Nc1nc(-c2cccc(Br)c2)cs1 | inactive
CCN1C(=O)c2ccccc2Sc2ccc(NC(=O)Cc3ccc(OC)cc3)cc21 | inactive
Fc1ccc(CSc2nc(NCc3ccccc3)c3ccccc3n2)cc1 | inactive
CCOCCc1c(O)nc(SCC(=O)NCc2ccco2)[nH]c1=O | 15.8 µM (active)
O=C(NCc1ccco1)c1cnn2c(C(F)(F)F)cc(-c3ccco3)nc12 | inactive
COc1ccc(NC(=O)CCc2nnc3n(CC(C)C)c(=O)c4ccccc4n23)cc1OC | inactive
O=c1cc2nc(-c3ccccc3)nc(SCCOc3ccc(Cl)cc3)n2[nH]1 | inactive
COc1ccc(Cn2c(=O)c3oc4ccccc4c3n(CC(=O)Nc3ccc(F)cc3F)c2=O)cc1 | inactive
COc1cc(C(=O)N2CCN(C(=O)COc3cccc(C)c3)CC2)cc(OC)c1OC | inactive

SMILES | Potency
Cc1ccc(N2CC(NC(=O)Cc3cccs3)CC2=O)cc1 (configuration not stated) | inactive
Cc1ccc(C(=O)N/C(=C\c2ccco2)C(=O)N2CCSCC2)cc1C | inactive
CC(=O)c1ccc(NC(=O)COc2ccccc2-c2nc(-c3ccccc3)no2)cc1 | inactive
CCCCN(CCCNC(=O)c1cc(Nc2ccccc2OC)nc2ccccc12)c1ccccc1 | inactive
COc1ccc(-c2ccc(=O)n(CC(=O)Nc3ccc(Br)cc3F)n2)cc1 | inactive
CCCc1cc(=O)[nH]c(SCC(=O)Nc2ccc(C(=O)Nc3ccccc3OC)cc2)n1 | inactive
N#Cc1ccc(/C=C2\CCn3c2nc2cc(C(=O)O)ccc2c3=O)cc1 | inactive
Cc1ccc(N(Cc2cc(=O)[nH]c3ccccc23)C(=O)CCl)cc1 | 56.2 µM (active)
Cc1ccc(S(=O)(=O)NCc2nc3nc(C)cc(C)n3n2)cc1 | inactive
O=C1/C(=C\c2cccnc2)CN(Cc2ccccc2)C/C1=C\c1cccnc1 | 50.1 µM (active)
COc1cccc(/C=N/Nc2ccc(S(=O)(=O)Nc3ccccc3C(=O)O)cc2[N+](=O)[O-])c1O | 17.8 µM (active)
CS(=O)(=O)c1ccc2c(c1)SC1=NC(=O)/C(=C/c3ccco3)C(=N)N12 | 3.16 µM (active)
CC(C(=O)Nc1ccc(O)c(C(=O)O)c1)N1C(=O)/C(=C/c2cccs2)SC1=S (configuration not stated) | 79.4 µM (active)
Cc1ccc(S(=O)(=O)N2CCCC2C(=O)OCc2nc3sc(C)c(C)c3c(=O)[nH]2)cc1 (configuration not stated) | inactive
NC(CSC(c1ccccc1)(c1ccccc1)c1ccc(-c2ccccc2)cc1)C(=O)O (configuration not stated) | 25.1 µM (active)
COc1ccc(S(=O)(=O)N2CCN(CC(=O)N3CCOCC3)CC2)cc1OC | inactive
CSC1=N/C(=C\C=C\c2cccs2)C(=O)S1 | 17.8 µM (active)
C#CCOCCOCCOCCNc1nc(N2CCN(C(=O)CCCCCCCCCCNC(=O)[C@H]([C@@H](C)CC)n3cc(CCCCN=C(N)N)nn3)CC2)nc(N2CCN(C(=O)CCCCCCCCCCNC(=O)[C@H](CO)n3cc(CCCSC)nn3)CC2)n1 | 50.1 µM (active)
Cc1ccc(-c2cc(C(F)(F)F)n3ncc(C(=O)N4CCCCC4c4cccnc4)c3n2)cc1 (configuration not stated) | inactive
O=C(CCc1cn(Cc2ccc(F)cc2)c2ccccc12)NC1CCCCC1 | inactive
CC1=C(c2ccc(C)cc2)S(=O)(=O)NC1=NCCCN1CCN(c2cc(C)ccc2C)CC1 | inactive
CCC1(C)CC(=O)NC1=O (configuration not stated) | inactive
CCCn1c2ccccc2c2cnn(CC(=O)NCC3CCN(Cc4ccc(C)cc4)CC3)c(=O)c21 | inactive
Cc1ccc(S(=O)(=O)N2CCC(C(=O)Nc3cc(C)ccc3C)CC2)cc1 | inactive
NS(=O)(=O)c1ccc2nc(NC(=O)CS(=O)(=O)c3ccc(F)cc3)sc2c1 | 79.4 µM (active)

SMILES | Potency
C=CCn1c(=S)[nH]c2scc(-c3ccco3)c2c1=O | 17.8 µM (active)
COc1cccc(CNC(=O)CCC(=O)N2CC3CCCN3c3ccccc32)c1 (configuration not stated) | inactive
O=C(N/N=C/c1cccc([N+](=O)[O-])c1)C1CC(=O)N(c2ccc(Br)cc2)C1 (configuration not stated) | inactive
CCCCOc1ccc(C(=O)Nc2cccc(-c3nc4ccccc4o3)c2C)cc1 | inactive
CCOC(CNC(=O)C1CCN(S(=O)(=O)c2ccc3nc4c(c(C(=O)O)c3c2)CC(C)CC4)CC1)OCC (configuration not stated) | 31.6 µM (active)
CCOc1ccc(N(CC)S(=O)(=O)N2CCCC(C(=O)NCc3ccc(Cl)cc3)C2)cc1 (configuration not stated) | inactive
CN1CCN(C(=O)c2cnn(-c3ccccc3)c2NC(=O)c2ccc([N+](=O)[O-])cc2)CC1 | inactive
CC(C)CCNC(=O)CSc1nc2ccccc2nc1Cc1ccc(Cl)cc1 | inactive
Cc1ccn2c(=O)nc(SCC(=O)NCc3ccc(F)cc3)nc2c1 | 28.2 µM (active)
CC(C)C(=O)Nc1nc2c(s1)CC(C(C)(C)C)CC2 (configuration not stated) | inactive
CS(=O)(=O)C1=NN2C(=N)/C(=C\c3ccc(OCCOc4ccccc4)cc3)C(=O)N=C2S1 | 44.7 µM (active)
Cc1cc(-c2n[nH]c(=S)n2-c2ccc(C)c(C)c2)no1 | inactive
COc1ccc(CNC(=O)c2cc3c(-c4ccccc4F)nn(C)c3s2)c(OC)c1 | inactive
CC(=O)N(C1=C(Cl)C(=O)c2ccccc2C1=O)c1ccc(C(=O)O)cc1 | 20 µM (active)
COc1ccc(OC)c(NC(=O)/C=C/c2ccc(C)o2)c1 | inactive
Cc1cc(C)c(NC(=O)CCc2c(C)nc3c(c(C)nn3C(C)(C)C)c2C)c(C)c1 | inactive
Cc1cc(O)c(C(c2ccccc2)N2CCN(c3ccccc3F)CC2)c(=O)n1Cc1ccco1 (configuration not stated) | inactive
CCOc1ccccc1CNC(=O)C1CCCN(S(=O)(=O)c2ccc3c(ccn3C)c2)C1 (configuration not stated) | inactive
COc1ccc(Cn2ccnc2SCC(=O)NCc2ccco2)cc1 | inactive
Cc1cc(C)c(NC(=O)CSc2nc3nccnc3c(=O)n2CCc2c[nH]c3ccccc23)c(C)c1 | inactive
Cc1oc2ccc(O)c(CN3CCCCC3)c2c1C(=O)Nc1cccc(C(F)(F)F)c1 | inactive
O=C(NCCCO)C(=O)Nc1c2c(nn1-c1ccc(F)cc1)CSC2 | inactive

From PubChem BioAssay AID588591 (National Center for Advancing Translational Sciences (NCATS), 2011)
